Test results as given in PMC12864922, “TDP-43 directly inhibits mRNA accumulation in neurites through modulation of mRNA stability”.
The full ranking holds about 9,900 sequences; the median of “r (bound/input frequency ratio)” is about 0.7, and the highest 2% start at about 6.5. The sample as a whole holds a higher share of the highest values than the screen did.

B1: ENSMUSG00000029636.424|Wasf3 (ssRNA)
RNA: GGGAGUUCUACAGUCCGACGAUCGCUUCGAUAUCCGCAUGCUAUGGGUUAGGUGGGUAAGUAGCUAGGUGGAUGGGUGGGUGGAUACAUGGAUGAGUGGAUGGGUGGAUUGGUGGGUGAGUGGAUAGGUGAAUGGAUGAUAGGUGGUGGAUGGUUGAGUGGGUGGAUUCAUGAUGGAUGGAUGGAUGGAUGGAUGGAUGGAUGGAUGGAUGAGUGGAUGGAUAAUAGGUUGAUGGGUGGAUAGGUAGAUGAGUGAAUAGAUAGAUAUAGAUCAGUGGGAGGAUUGGAAAGUAGGUGAAUGAAUCUCUUGCGGUCGCACUAGUGUGGAAUUCUCGGGUGUCAAGG
B2: ENSMUSG00000029636.426|Wasf3 (ssRNA)
RNA: GGGAGUUCUACAGUCCGACGAUCGCUUCGAUAUCCGCAUGCUAGUAAGUAGCUAGGUGGAUGGGUGGGUGGAUACAUGGAUGAGUGGAUGGGUGGAUUGGUGGGUGAGUGGAUAGGUGAAUGGAUGAUAGGUGGUGGAUGGUUGAGUGGGUGGAUUCAUGAUGGAUGGAUGGAUGGAUGGAUGGAUGGAUGGAUGGAUGAGUGGAUGGAUAAUAGGUUGAUGGGUGGAUAGGUAGAUGAGUGAAUAGAUAGAUAUAGAUCAGUGGGAGGAUUGGAAAGUAGGUGAAUGAAUGGAUGGCAGAUACUCUUGCGGUCGCACUAGUGUGGAAUUCUCGGGUGUCAAGG
B3: ENSMUSG00000029636.433|Wasf3 (ssRNA)
RNA: GGGAGUUCUACAGUCCGACGAUCGCUUCGAUAUCCGCAUGCUAGGAUGGGUGGAUUGGUGGGUGAGUGGAUAGGUGAAUGGAUGAUAGGUGGUGGAUGGUUGAGUGGGUGGAUUCAUGAUGGAUGGAUGGAUGGAUGGAUGGAUGGAUGGAUGGAUGAGUGGAUGGAUAAUAGGUUGAUGGGUGGAUAGGUAGAUGAGUGAAUAGAUAGAUAUAGAUCAGUGGGAGGAUUGGAAAGUAGGUGAAUGAAUGGAUGGCAGAUAGAUGGAUCAAUUACAGAUGGAUGGAUGCAUGGAAUAGAUAGGCUCUUGCGGUCGCACUAGUGUGGAAUUCUCGGGUGUCAAGG
B4: ENSMUSG00000029636.422|Wasf3 (ssRNA)
RNA: GGGAGUUCUACAGUCCGACGAUCGCUUCGAUAUCCGCAUGCUAUGAGUGGAUGGGUGGGUUAGGUGGGUAAGUAGCUAGGUGGAUGGGUGGGUGGAUACAUGGAUGAGUGGAUGGGUGGAUUGGUGGGUGAGUGGAUAGGUGAAUGGAUGAUAGGUGGUGGAUGGUUGAGUGGGUGGAUUCAUGAUGGAUGGAUGGAUGGAUGGAUGGAUGGAUGGAUGGAUGAGUGGAUGGAUAAUAGGUUGAUGGGUGGAUAGGUAGAUGAGUGAAUAGAUAGAUAUAGAUCAGUGGGAGGAUUGGAAAGUCUCUUGCGGUCGCACUAGUGUGGAAUUCUCGGGUGUCAAGG
B5: ENSMUSG00000029636.434|Wasf3 (ssRNA)
RNA: GGGAGUUCUACAGUCCGACGAUCGCUUCGAUAUCCGCAUGCUAGUGGAUUGGUGGGUGAGUGGAUAGGUGAAUGGAUGAUAGGUGGUGGAUGGUUGAGUGGGUGGAUUCAUGAUGGAUGGAUGGAUGGAUGGAUGGAUGGAUGGAUGGAUGAGUGGAUGGAUAAUAGGUUGAUGGGUGGAUAGGUAGAUGAGUGAAUAGAUAGAUAUAGAUCAGUGGGAGGAUUGGAAAGUAGGUGAAUGAAUGGAUGGCAGAUAGAUGGAUCAAUUACAGAUGGAUGGAUGCAUGGAAUAGAUAGGUGGAUGCUCUUGCGGUCGCACUAGUGUGGAAUUCUCGGGUGUCAAGG
B6: ENSMUSG00000029636.423|Wasf3 (ssRNA)
RNA: GGGAGUUCUACAGUCCGACGAUCGCUUCGAUAUCCGCAUGCUAGAUGGGUGGGUUAGGUGGGUAAGUAGCUAGGUGGAUGGGUGGGUGGAUACAUGGAUGAGUGGAUGGGUGGAUUGGUGGGUGAGUGGAUAGGUGAAUGGAUGAUAGGUGGUGGAUGGUUGAGUGGGUGGAUUCAUGAUGGAUGGAUGGAUGGAUGGAUGGAUGGAUGGAUGGAUGAGUGGAUGGAUAAUAGGUUGAUGGGUGGAUAGGUAGAUGAGUGAAUAGAUAGAUAUAGAUCAGUGGGAGGAUUGGAAAGUAGGUGACUCUUGCGGUCGCACUAGUGUGGAAUUCUCGGGUGUCAAGG
B7: ENSMUSG00000029636.425|Wasf3 (ssRNA)
RNA: GGGAGUUCUACAGUCCGACGAUCGCUUCGAUAUCCGCAUGCUAAGGUGGGUAAGUAGCUAGGUGGAUGGGUGGGUGGAUACAUGGAUGAGUGGAUGGGUGGAUUGGUGGGUGAGUGGAUAGGUGAAUGGAUGAUAGGUGGUGGAUGGUUGAGUGGGUGGAUUCAUGAUGGAUGGAUGGAUGGAUGGAUGGAUGGAUGGAUGGAUGAGUGGAUGGAUAAUAGGUUGAUGGGUGGAUAGGUAGAUGAGUGAAUAGAUAGAUAUAGAUCAGUGGGAGGAUUGGAAAGUAGGUGAAUGAAUGGAUGGCUCUUGCGGUCGCACUAGUGUGGAAUUCUCGGGUGUCAAGG
B8: ENSMUSG00000029636.436|Wasf3 (ssRNA)
RNA: GGGAGUUCUACAGUCCGACGAUCGCUUCGAUAUCCGCAUGCUAGUGAGUGGAUAGGUGAAUGGAUGAUAGGUGGUGGAUGGUUGAGUGGGUGGAUUCAUGAUGGAUGGAUGGAUGGAUGGAUGGAUGGAUGGAUGGAUGAGUGGAUGGAUAAUAGGUUGAUGGGUGGAUAGGUAGAUGAGUGAAUAGAUAGAUAUAGAUCAGUGGGAGGAUUGGAAAGUAGGUGAAUGAAUGGAUGGCAGAUAGAUGGAUCAAUUACAGAUGGAUGGAUGCAUGGAAUAGAUAGGUGGAUGGGUGGUGGCUAGCUCUUGCGGUCGCACUAGUGUGGAAUUCUCGGGUGUCAAGG
B9: ENSMUSG00000029636.431|Wasf3 (ssRNA)
RNA: GGGAGUUCUACAGUCCGACGAUCGCUUCGAUAUCCGCAUGCUAACAUGGAUGAGUGGAUGGGUGGAUUGGUGGGUGAGUGGAUAGGUGAAUGGAUGAUAGGUGGUGGAUGGUUGAGUGGGUGGAUUCAUGAUGGAUGGAUGGAUGGAUGGAUGGAUGGAUGGAUGGAUGAGUGGAUGGAUAAUAGGUUGAUGGGUGGAUAGGUAGAUGAGUGAAUAGAUAGAUAUAGAUCAGUGGGAGGAUUGGAAAGUAGGUGAAUGAAUGGAUGGCAGAUAGAUGGAUCAAUUACAGAUGGAUGGAUGCAUCUCUUGCGGUCGCACUAGUGUGGAAUUCUCGGGUGUCAAGG

Biological target: TDP-43 (Homo sapiens, UniProt Q13148 1-414)
Sequence (Q13148 whole entry): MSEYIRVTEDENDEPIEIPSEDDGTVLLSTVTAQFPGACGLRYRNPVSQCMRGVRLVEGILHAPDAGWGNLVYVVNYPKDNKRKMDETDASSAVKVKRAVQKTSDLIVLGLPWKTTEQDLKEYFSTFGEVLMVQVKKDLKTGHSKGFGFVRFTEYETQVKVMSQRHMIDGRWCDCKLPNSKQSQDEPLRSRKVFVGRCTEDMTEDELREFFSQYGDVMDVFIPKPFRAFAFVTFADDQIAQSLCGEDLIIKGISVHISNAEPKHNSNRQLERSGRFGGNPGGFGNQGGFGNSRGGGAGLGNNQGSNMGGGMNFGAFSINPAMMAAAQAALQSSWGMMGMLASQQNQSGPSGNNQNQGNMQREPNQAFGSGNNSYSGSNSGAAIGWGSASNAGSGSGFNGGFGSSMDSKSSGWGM
Experiment: RNA Bind-n-Seq with designed 260-mer pool; 25 mM Tris-HCl, 150 mM KCl, 3 mM MgCl2, BSA (printed 500 mg/mL), 20 units/mL SUPERase IN; pH not stated; 500 nM RNA pool, 1 h, 4 C; TDP-43 5, 50, 500 nM; high values mean tight binding
Details: protein: recombinant; tags: SBP (GST cleaved off with PreScission; pGEX-GST-SBP)
How it was run: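 In 25 mM Tris-HCl, 150 mM KCl, 3 mM MgCl2, BSA and SUPERase IN, 500 nM of an in vitro-transcribed 260-nt 3′ UTR oligo pool was incubated for 1 h at 4 °C with SBP-tagged TDP-43 (5, 50 or 500 nM) captured on streptavidin beads. RNA remaining after washes was biotin-eluted, reverse transcribed, PCR-amplified and sequenced. Binding, R, is the bound-sample abundance of each oligo, normalized to mapped reads, divided by its abundance in input. Each duplicate used a separate, independent protein batch.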

Binder	binding signal
B1	1.66 R (bound/input frequency ratio)
B2	3.58 R (bound/input frequency ratio)
B3	4.32 R (bound/input frequency ratio)
B4	11.2 R (bound/input frequency ratio)
B5	7.94 R (bound/input frequency ratio)
B6	4.57 R (bound/input frequency ratio)
B7	3.86 R (bound/input frequency ratio)
B8	6.61 R (bound/input frequency ratio)
B9	6.71 R (bound/input frequency ratio)
